Reference: the OligoGym collection

The sequences below were run against PRUNE (assay: pooled miR-30 sensor sort-seq; sequence = guide strand). Details: shRNA.
Sequence TATAGATAGTCTTCTGGTCTTT has a sensor-assay potency score (higher = more potent) of -0.453.
Work on TTTCTTTCGAGAGACCTGGGTG yielded a sensor-assay potency score (higher = more potent) of -0.0186.
Sequence TTACCTTCCACATAGCTACAGA has a sensor-assay potency score (higher = more potent) of -0.331.
For TGTCTATAGATAGTCTTCTGGT, the sensor-assay potency score (higher = more potent) was -0.567.
Sequence TAGAGGTCGGGACTCCTGCAGA has a sensor-assay potency score (higher = more potent) of -0.699.
With TTTCTCTCTAGCTTGAGGCAGG the sensor-assay potency score (higher = more potent) was -0.511.

Each sequence was assayed against PSD4 in the same assay as above. Details: shRNA.
For TTTCCCTTGGGCACTCTCCTGG, the sensor-assay potency score (higher = more potent) was -0.299.
Sequence TGCACGTAGGTCTCGTAGCGGG has a sensor-assay potency score (higher = more potent) of -1.25.
In the case of TTTTCTTCAAGGAACTTGGCTG, the sensor-assay potency score (higher = more potent) is reported as -0.084.
Sequence TTGCGCTTCACCTTGGCCGTGG has a sensor-assay potency score (higher = more potent) of 0.0843.
For TCACTCTTTACTTCCTCGCCTG, the sensor-assay potency score (higher = more potent) was -0.455.
Work on TTACCTCTCTATCCTCTCCAGT yielded a sensor-assay potency score (higher = more potent) of -0.76.
For TAAGGTGTGGAACATCTTCCAG, the sensor-assay potency score (higher = more potent) was -1.04.
AAGGTGTGGAACATCTTCCAGC showed a sensor-assay potency score (higher = more potent) of -0.755.
Sequence TTAAGCAGCATGATTGCACATG has a sensor-assay potency score (higher = more potent) of -0.729.
With TAGCTAGCTTGTCTCCAGCTGG the sensor-assay potency score (higher = more potent) was -0.572.
TCTTCTTGCCGTCTGCATCTTG showed a sensor-assay potency score (higher = more potent) of -0.456.

The sequences below were run against PSG2 in the same assay as above. Details: shRNA.
TTCTTGTAGAAGCAGAGACTTT gave a sensor-assay potency score (higher = more potent) of -1.51.
For TTAAAAGTGATGCTGTGACCAG, the sensor-assay potency score (higher = more potent) was -0.575.
ACAAGTAGAGGTTATCTCCTGA showed a sensor-assay potency score (higher = more potent) of 0.66.
AAACCTATGAGTCATAGGGAGG was tested, and the sensor-assay potency score (higher = more potent) was -1.86.
TAGAAGCAGAGACTTTGACTGT was tested, and the sensor-assay potency score (higher = more potent) was -0.247.
Sequence TTTCTCGTCCACTATATGCAGG has a sensor-assay potency score (higher = more potent) of -0.849.
Work on TAGAGGTTATCTCCTGAACGGT yielded a sensor-assay potency score (higher = more potent) of -0.865.
Work on TTTCGGACAGCTGAAACCTATG yielded a sensor-assay potency score (higher = more potent) of -1.61.
TAAAAGTGATGCTGTGACCAGG gave a sensor-assay potency score (higher = more potent) of -0.171.
TTGACTGTCAACGATGTGGAGC showed a sensor-assay potency score (higher = more potent) of -0.475.

These sequences were tested against PSIP1 in the same assay as above. Details: shRNA.
TTAATCTCAGCATGTATCCTTT showed a sensor-assay potency score (higher = more potent) of 0.197.
Sequence TTAGTTACTAGTGCCTGCCTAT has a sensor-assay potency score (higher = more potent) of 0.32.
Sequence TATCTATCTCCCATAAACCTTC has a sensor-assay potency score (higher = more potent) of -0.586.
TTATACAACATTGTAGACTTTT gave a sensor-assay potency score (higher = more potent) of -0.451.
For TTAGTCACATCCTCATTGCTGG, the sensor-assay potency score (higher = more potent) was 0.128.
Work on TTAAGTTTTAGTGACTTCCTAA yielded a sensor-assay potency score (higher = more potent) of -0.13.
TTGATTGTTTAGTTGCTGCCTG was tested, and the sensor-assay potency score (higher = more potent) was 0.524.
TTCATGGTCGGTATCTTCCTTT showed a sensor-assay potency score (higher = more potent) of -0.126.
In the case of TTGAAAATATGCTACAACCATG, the sensor-assay potency score (higher = more potent) is reported as -1.01.
For TTCAACATCAAACCTATGCTTA, the sensor-assay potency score (higher = more potent) was 0.354.
Sequence TTGACTTGAAAATTTCACTTTT has a sensor-assay potency score (higher = more potent) of -0.471.
